Data taken from patent US20140271602, “NUCLEOTIDE-SPECIFIC RECOGNITION SEQUENCES FOR DESIGNER TAL EFFECTORS” (THE BROAD INSTITUTE INC., published 2014).
Residue numbers refer to the chain shown, from its start.

Legend:
Assay in all cases: cell_activity; luciferase reporter
Settings in all cases: tags: VP64, 2A-GFP; dsDNA, one strand shown
[1] = target: T1, TALE2-HN (CACNA1C site 2 activator) (Xanthomonas (engineered), UniProt P14727 SEQ:1-983)
T1 chain: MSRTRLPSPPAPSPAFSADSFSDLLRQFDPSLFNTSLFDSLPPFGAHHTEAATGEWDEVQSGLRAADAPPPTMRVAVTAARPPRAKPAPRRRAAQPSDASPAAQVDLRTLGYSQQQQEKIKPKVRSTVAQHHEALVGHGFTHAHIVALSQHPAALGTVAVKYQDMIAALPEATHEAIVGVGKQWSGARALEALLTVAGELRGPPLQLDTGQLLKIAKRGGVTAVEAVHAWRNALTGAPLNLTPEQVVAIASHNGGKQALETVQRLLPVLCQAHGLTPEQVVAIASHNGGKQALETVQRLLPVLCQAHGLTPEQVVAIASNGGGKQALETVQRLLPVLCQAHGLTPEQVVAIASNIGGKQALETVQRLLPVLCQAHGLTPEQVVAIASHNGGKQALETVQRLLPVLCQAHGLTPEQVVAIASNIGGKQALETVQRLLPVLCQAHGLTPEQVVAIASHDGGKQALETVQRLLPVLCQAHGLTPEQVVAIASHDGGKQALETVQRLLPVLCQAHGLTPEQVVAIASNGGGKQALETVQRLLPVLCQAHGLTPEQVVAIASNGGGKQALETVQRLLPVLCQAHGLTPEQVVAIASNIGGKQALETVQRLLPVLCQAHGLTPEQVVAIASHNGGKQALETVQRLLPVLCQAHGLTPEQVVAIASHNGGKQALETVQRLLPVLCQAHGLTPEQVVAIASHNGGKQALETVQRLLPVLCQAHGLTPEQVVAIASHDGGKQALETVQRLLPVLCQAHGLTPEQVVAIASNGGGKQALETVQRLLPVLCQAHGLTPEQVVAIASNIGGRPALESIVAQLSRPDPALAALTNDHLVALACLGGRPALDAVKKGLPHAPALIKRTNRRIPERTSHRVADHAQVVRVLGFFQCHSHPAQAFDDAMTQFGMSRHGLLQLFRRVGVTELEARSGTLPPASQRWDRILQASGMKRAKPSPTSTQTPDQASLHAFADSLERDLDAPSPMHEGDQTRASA

[2] = target: T2, TALE2-NH (CACNA1C site 2 activator) (Xanthomonas (engineered), UniProt P14727 SEQ:1-983)
T2 chain: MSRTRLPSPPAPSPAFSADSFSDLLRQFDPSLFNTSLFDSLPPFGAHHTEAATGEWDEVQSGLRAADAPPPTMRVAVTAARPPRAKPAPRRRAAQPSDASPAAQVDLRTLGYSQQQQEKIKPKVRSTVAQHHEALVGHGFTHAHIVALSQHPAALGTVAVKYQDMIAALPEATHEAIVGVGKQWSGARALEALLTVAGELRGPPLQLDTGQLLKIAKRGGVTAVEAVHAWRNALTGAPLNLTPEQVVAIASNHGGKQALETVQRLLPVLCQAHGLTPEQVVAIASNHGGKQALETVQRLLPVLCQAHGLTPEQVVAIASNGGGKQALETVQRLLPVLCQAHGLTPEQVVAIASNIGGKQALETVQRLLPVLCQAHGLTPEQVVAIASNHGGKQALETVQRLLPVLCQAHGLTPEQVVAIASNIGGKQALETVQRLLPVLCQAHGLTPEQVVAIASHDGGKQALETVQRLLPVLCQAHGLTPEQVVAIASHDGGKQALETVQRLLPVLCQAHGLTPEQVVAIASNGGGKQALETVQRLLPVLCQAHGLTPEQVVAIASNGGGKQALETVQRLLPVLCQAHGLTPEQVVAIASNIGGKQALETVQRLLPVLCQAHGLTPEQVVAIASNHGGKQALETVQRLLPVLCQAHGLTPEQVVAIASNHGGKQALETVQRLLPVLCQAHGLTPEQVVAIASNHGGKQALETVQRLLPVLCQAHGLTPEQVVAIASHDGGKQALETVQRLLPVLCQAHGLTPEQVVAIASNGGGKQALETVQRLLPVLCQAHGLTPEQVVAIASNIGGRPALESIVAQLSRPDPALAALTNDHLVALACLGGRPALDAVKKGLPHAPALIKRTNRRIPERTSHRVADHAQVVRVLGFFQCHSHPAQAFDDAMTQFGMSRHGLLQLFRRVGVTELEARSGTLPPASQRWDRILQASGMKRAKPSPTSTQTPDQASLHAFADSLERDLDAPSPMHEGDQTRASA

[3] = target: T3, TALE2-NK (CACNA1C site 2 activator) (Xanthomonas (engineered), UniProt P14727 SEQ:1-983)
T3 chain: T2 chain with H253K, H287K, H389K, H627K, H661K, H695K

[4] = target: T4, TALE1-NN (CACNA1C site 1 activator) (Xanthomonas (engineered), UniProt P14727 SEQ:1-983)
T4 chain: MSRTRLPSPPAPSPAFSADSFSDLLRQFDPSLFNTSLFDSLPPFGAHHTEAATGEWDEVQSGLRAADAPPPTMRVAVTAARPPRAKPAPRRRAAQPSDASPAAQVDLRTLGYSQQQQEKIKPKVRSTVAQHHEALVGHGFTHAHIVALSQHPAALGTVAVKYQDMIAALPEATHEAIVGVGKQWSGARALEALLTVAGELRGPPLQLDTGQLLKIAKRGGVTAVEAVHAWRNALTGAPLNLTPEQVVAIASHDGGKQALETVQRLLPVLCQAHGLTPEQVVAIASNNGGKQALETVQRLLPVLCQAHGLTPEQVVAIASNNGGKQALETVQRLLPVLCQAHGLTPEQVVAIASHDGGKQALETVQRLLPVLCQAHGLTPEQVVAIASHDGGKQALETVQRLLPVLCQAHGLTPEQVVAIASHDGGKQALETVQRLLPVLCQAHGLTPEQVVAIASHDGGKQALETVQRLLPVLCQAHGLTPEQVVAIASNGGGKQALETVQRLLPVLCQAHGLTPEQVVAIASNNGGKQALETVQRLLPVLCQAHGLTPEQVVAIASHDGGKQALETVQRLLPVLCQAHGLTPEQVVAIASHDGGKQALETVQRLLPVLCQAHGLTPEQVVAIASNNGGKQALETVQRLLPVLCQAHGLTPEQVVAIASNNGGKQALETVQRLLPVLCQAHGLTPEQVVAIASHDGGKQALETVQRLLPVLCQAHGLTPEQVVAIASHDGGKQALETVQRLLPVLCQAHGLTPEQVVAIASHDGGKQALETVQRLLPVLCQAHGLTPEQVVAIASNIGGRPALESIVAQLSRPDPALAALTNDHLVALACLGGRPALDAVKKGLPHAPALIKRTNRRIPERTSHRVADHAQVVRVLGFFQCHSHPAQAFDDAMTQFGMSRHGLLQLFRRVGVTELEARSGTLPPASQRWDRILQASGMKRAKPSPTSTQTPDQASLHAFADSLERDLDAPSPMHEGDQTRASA

[5] = target: T5, TALE1-NK (CACNA1C site 1 activator) (Xanthomonas (engineered), UniProt P14727 SEQ:1-983)
T5 chain: T4 chain with N287K, N321K, N525K, N627K, N661K

With TAATAGACCTTAGGGCTA the binding signal [1] was 13.9 % reduction vs wild-type site, the binding signal [2] was 66.1 % reduction vs wild-type site and the binding signal [3] was 36.3 % reduction vs wild-type site.
With TCAACCCCTGCCGGCCCA the binding signal [4] was 35.4 % reduction vs wild-type site and the binding signal [5] was 40.3 % reduction vs wild-type site.
TAATAAACCTTAAAACTA was tested, and the binding signal [2] was < 10 % of wild-type site activation.
